Screening results (PubChem)
Shown is part of a subset that was picked to be rich in hits.
RBX1-CUL1 inh = human ROC1-CUL1 E3 ligase inhibition | 0.6% of 140,000 active | P62877+Q13616 | in vitro K48 di-Ub FRET, acceptor:donor ratio, 45 min | inhibition, % at 10 µM; in the data active = inhibition above about 25%
Target sequence (P62877 whole entry, looked up): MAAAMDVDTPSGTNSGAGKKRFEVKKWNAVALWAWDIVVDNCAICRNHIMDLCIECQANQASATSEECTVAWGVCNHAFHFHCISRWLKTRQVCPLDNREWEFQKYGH
Target sequence (Q13616 whole entry, looked up): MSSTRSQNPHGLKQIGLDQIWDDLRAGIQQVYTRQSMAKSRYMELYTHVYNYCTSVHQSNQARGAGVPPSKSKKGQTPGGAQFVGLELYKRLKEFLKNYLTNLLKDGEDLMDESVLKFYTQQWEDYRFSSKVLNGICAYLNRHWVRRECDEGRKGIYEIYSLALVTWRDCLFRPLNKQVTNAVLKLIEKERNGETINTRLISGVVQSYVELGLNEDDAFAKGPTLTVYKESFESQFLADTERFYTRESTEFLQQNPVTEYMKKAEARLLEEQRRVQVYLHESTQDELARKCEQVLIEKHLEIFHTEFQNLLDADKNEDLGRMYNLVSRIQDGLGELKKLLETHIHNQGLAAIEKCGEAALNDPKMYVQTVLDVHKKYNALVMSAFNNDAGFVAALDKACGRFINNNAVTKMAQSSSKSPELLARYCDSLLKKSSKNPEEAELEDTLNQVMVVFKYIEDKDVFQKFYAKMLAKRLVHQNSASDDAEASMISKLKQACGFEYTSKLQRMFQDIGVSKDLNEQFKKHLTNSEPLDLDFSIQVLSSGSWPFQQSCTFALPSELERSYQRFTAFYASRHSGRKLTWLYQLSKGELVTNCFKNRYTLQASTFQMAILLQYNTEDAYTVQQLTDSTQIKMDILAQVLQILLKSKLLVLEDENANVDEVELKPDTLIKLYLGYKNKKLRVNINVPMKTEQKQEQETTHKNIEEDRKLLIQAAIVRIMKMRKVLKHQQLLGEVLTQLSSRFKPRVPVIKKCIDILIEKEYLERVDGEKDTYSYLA
Active calls of the source: *.

SMILES	RBX1-CUL1 inh
COc1ccccc1C1C2=C(N=c3s/c(=C\c4ccccc4O)c(=O)n31)c1ccccc1CC2 (stereo not given)	-7
Cc1ccc(Cl)c(OC(C)(C)C(=O)N2CCCC(C)C2)c1 (stereo not given)	4
O=C(NCc1ccncc1)c1coc(COc2cccc3cccnc23)n1	6
CCOc1cc(/C=C2\SC(=Nc3ccc(Cl)cc3)NC2=O)cc(Cl)c1OCC(=O)O	96*
COCc1ccc(C(=O)N2CCc3onc(-c4ccccc4F)c3C2)s1	3
N=C1/C(=C/c2cccc(Br)c2)C(=O)N=C2SC(C(F)(F)F)=NN12	-2
CC1(C)COC2(NC1=O)c1ccccc1-c1ccccc12	10
Cc1cccc(NC(=O)COc2ccc(Br)cc2C=C2C(=O)NC(=S)NC2=O)c1	0
CN1CCN(S(=O)(=O)c2cccc(S(C)(=O)=O)c2)CC1	7
Cc1ccc(CN2C[C@@H]3C[C@@H](c4cccc5c4OCO5)N4CCC[C@@]34C2=O)o1	5
COc1ccc2c(c1)Cc1sc(NC(=O)c3cccc(F)c3)nc1-2	13
Cc1ncc2c(c1CNC(=O)CN1CCCCC1)CCN(C(=O)c1ccc(-c3ccccc3)cc1)C2	-5
Cc1cc(C)c2c(c1)C(O)CC(C)(C)O2 (stereo not given)	-4
CCOc1cc[n+](CC)c(-c2ccccc2)n1	0
O=S(=O)(Nc1ccc(S(=O)(=O)NC2CCCCC2)cc1)c1ccccc1	-6
CCOc1ccc(S(=O)(=O)Nc2cc(SCC(=O)O)c(O)c3ccccc23)cc1	43*
COc1cc(/C=C2\C(=O)N(c3ccc(S(N)(=O)=O)cc3)N=C2C(F)(F)F)ccc1OCC(C)C	35*
CN(C)/C=C1/N=C2C=C(c3ccccc3)c3cc(Cl)ccc3N2C1=O	0
Oc1ccc(NCc2ccc(Cl)cc2)cc1	94*
COc1cc(C2N(c3ccc(Cl)cc3)N=C(C(C)=O)N2c2ccc(N3CCOCC3)cc2)ccc1OCc1ccc(Cl)cc1 (stereo not given)	0
NS(=O)(=O)c1ccc(N=C2CC(=O)Oc3ccccc32)cc1	4
N#CC1C(=N)Oc2n[nH]c(-c3ccc(-c4ccccc4)cc3)c2C1c1ccccc1F (stereo not given)	6
Cc1cccc(N2NC(=O)/C(=C\c3cccs3)C2=O)c1	-6
COc1ccc(C(C2C(=O)C=C(C)OC2=O)C2C(=O)C=C(C)OC2=O)cc1 (stereo not given)	0
O=C1Oc2ccccc2C(=O)C1C(c1ccc(F)cc1)C1C(=O)Oc2ccccc2C1=O (stereo not given)	0
SMILES	RBX1-CUL1 inh
O=C1C(=O)N(c2nnc(SCc3ccccc3Cl)s2)C(c2ccc(Cl)cc2)C1C(=O)c1cc2ccccc2o1 (stereo not given)	29*
Cc1ccccc1Sc1ccccc1CC(=O)O	4
O=C(O)CCCCCN1C(=O)/C(=C2\SC(=S)N(CCCCCC(=O)O)C2=O)SC1=S	65*
CCCC1=NN(c2ccccc2)C2Oc3c(OC)cccc3C(c3cn(-c4ccccc4)nc3CCC)C12 (stereo not given)	56*
CC(/C=C/C(=O)c1ccc(C)cc1)=C\c1ccccc1	1
Cc1cc(OCCOc2ccccc2/C=C2\C(=O)NN(c3ccccc3)C2=O)ccc1Cl	7
CC(=O)NC1=NC(=O)/C(=C/c2sccc2C)S1	2
CCCOc1ccc(CN2C(=O)NC(=O)/C(=C\c3cc(Br)c(OCC(=O)O)c(OC)c3)C2=O)cc1OC	-4
COc1ccc2nc(SCC(=O)N3CCC(C)CC3)[nH]c2c1	-2
CCOC(=O)c1cccc(NC(=O)C(C)CC)c1 (stereo not given)	-12
Cc1ccc(C2=NOC(=O)/C2=C\c2ccc(C)o2)cc1	49*
Brc1ccc(-c2csc(N/N=C/c3ccccc3)n2)cc1	-5
Cc1ncc(CN2CCCC2C(=O)Nc2ccc(-n3ccnc3C)cc2)[nH]1 (stereo not given)	-1
Fc1c(F)c(F)c2nc3c(cc2c1F)c(-c1ccccc1)nn3-c1ccccc1	3
COc1cc(SC)ccc1C(=O)NNC(=O)c1ccc([N+](=O)[O-])cc1	-13
Cc1ccccc1CNC(=O)c1cccc(NS(C)(=O)=O)c1C	-1
C=CCOc1ccc(Br)cc1/C=C/c1[nH]c(=O)[nH]c(=O)c1[N+](=O)[O-]	42*
CCC(=O)N1CCN(c2ccc(NC(=O)c3ccc(OC)c(OC)c3)cc2)CC1	7
Clc1ccccc1C1NCCS1 (stereo not given)	31*
CN1C(=O)/C(=C\c2ccc(-c3ccccc3C(=O)O)o2)SC1=S	4
COC1=CC(=NC#N)C(Br)=CC1=NC#N	104*
CC(NC(=O)c1ccc(Br)cc1Br)c1ccccc1 (stereo not given)	14
Cc1ccc(N2NC(=O)/C(=C/c3ccccc3OCc3ccccc3)C2=O)cc1Cl	8
CSc1ncnc2c1sc1nc(-c3cccs3)cc(C(F)(F)F)c12	-3
